Laboratory results reported in PubChem BioAssay (NCI).
Compounds without any hit were thinned out: in the full panel of roughly 83,000, 20% have a hit.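 Note: values are percent growth. 100 is the growth of untreated cells, values between 100 and 0 indicate rising inhibition; between -100 and 0 indicates cell death.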 Unmarked numbers belong to inactive results. Activity calls are given as the source filed them. The calls were made as follows: active = growth percent below 10; inactive = the rest.

How the values were obtained:
Assay in all cases: NCI-60 one-dose screen, 48 h (100 = growth as untreated, 0 = no growth, -100 = all killed)
Conditions in all cases: 10 µM unless noted
NCI-H23 lung = test system: NCI-H23 lung
NCI-H226 lung = test system: NCI-H226 lung
NCI-H322M lung = test system: NCI-H322M lung
HOP-62 NSCLC = test system: HOP-62 NSCLC
NCI-H460 lung = test system: NCI-H460 lung
NCI-H522 lung = test system: NCI-H522 lung
A549/ATCC NSCLC = test system: A549/ATCC NSCLC
786-0 renal = test system: 786-0 renal
COLO 205 colon = test system: COLO 205 colon
DU-145 prostate = test system: DU-145 prostate
K-562 leukemia = test system: K-562 leukemia
MALME-3M melanoma = test system: MALME-3M melanoma
MDA-MB-231 breast = test system: MDA-MB-231 breast
RXF 393 renal = test system: RXF 393 renal
SF-268 CNS = test system: SF-268 CNS
SF-295 CNS = test system: SF-295 CNS
SF-539 CNS = test system: SF-539 CNS
UACC-257 melanoma = test system: UACC-257 melanoma
M14 melanoma = test system: M14 melanoma

Compound | growth (NCI-H23 lung) | growth (NCI-H226 lung) | growth (NCI-H322M lung) [%] | growth (HOP-62 NSCLC) | growth (NCI-H460 lung) | growth (NCI-H522 lung) | growth (A549/ATCC NSCLC) | growth (786-0 renal) | growth (COLO 205 colon) | growth (DU-145 prostate) | growth (K-562 leukemia) | growth (MALME-3M melanoma) | growth (MDA-MB-231 breast) | growth (RXF 393 renal) | growth (SF-268 CNS) | growth (SF-295 CNS) | growth (SF-539 CNS) | growth (UACC-257 melanoma) | growth (M14 melanoma)
O=c1c2cc(Cl)ccc2oc2ccc(OCCCCCN3CCCCCC3)cc12 | 87.5% | 90.1% | 89.6 | 79.7% | 63% | 80.2% | 61.2% | 70.2% | 76.7% | 91.9% | 34.6% | 114% | 84.4% | 84.4% | 87.4% | 97.5% | 94.1% | 83.7% | 45.2%
CCN(CC)CCNC(=O)n1cc(-c2ccncc2)c(-c2ccc(Cl)c(OC)c2)n1 | 98% | 61.5% | 118 | 66.8% | 104% | 81.9% | 77.5% | 72% | 70.1% | 97.8% | 85.9% | 114% | 79.5% | 85.3% | 67.9% | 97.7% | 75% | 93.1% | 78.6%
COc1ccc2nc3ccccc3c(NCc3ccc(Cl)cc3)c2c1 | 28.3% | 48.8% | 24.6 | 42.4% | 12.5% | 34.7% | 23.6% | -76.9% (active) | -61.9% (active) | 21.5% | -30.2% (active) | -81.6% (active) | 24.3% | -24.2% (active) | 53.5% | 25.8% | -5.77% (active) | -52.2% (active) | -86.1% (active)
Clc1ccc(-c2cnc3nonc3n2)s1 | 74.3% | 100% | 96.6 | 84.5% | 92.6% | 53.5% | 85% | 86.1% | 67.6% | 89.7% | 41.7% | 83% | 85.2% | 109% | 82.7% | 92.8% | 97.5% | 64.4% | 86.6%
CC1(C)OC2OC3C(CN)OC(c4ccccc4)OC3C2O1 (stereo not drawn) | 99.5% | 107% | 125 | 93.9% | 124% | 99% | 107% | 104% | 103% | 108% | 104% | 120% | 101% | 122% | 93.2% | 123% | 106% | 105% | 120%
COc1ccc2c(c1)sc1nc(-c3ccccc3)c(-c3cccc4ccccc34)n12 | 39.3% | 68.2% | 57.9 | 64.4% | 8.82% (active) | -11% (active) | 24.2% | 51.7% | 6.28% (active) | 18.9% | 15% | 51.5% | 39.7% | 7.5% (active) | 50.8% | -38.7% (active) | 0.248% (active) | 68.4% | 21%
O=C(N/N=C/c1ccc([N+](=O)[O-])cc1)c1ccccc1Nc1ccnc(C(F)(F)F)c1 | 62.3% | 70.8% | 83.3 | 48.8% | 94.3% | 67.9% | 82% | 81.8% | 103% | 98.6% | 78% | 86% | 70.4% | 91.7% | 86.2% | 83.8% | 84.3% | 79.4% | 101%
C=CCN1C(=O)/C(=c2\sc3n(c2=O)C2C(NN=3)N(CC)C(=O)N2CC)c2ccccc21 (stereo not drawn) | 26.7% | 62.7% | 49.4 | 32.4% | 9.1% (active) | -15.9% (active) | 23.9% | 32.3% | -14.2% (active) | 17% | 10% | 66% | 47.1% | 7.25% (active) | 47.3% | 12.9% | 4.08% (active) | 63.3% | 14.4%
CC1=C(O)C(=O)CC1 | 96.3% | 100% | 103 | 120% | 109% | 115% | 88.8% | 105% | 116% | 112% | 106% | 104% | 108% | 102% | 110% | 94.9% | 111% | 97.4% | 105%
Cc1ccc(NC(=O)c2cc(NCc3cc(O)ccc3O)ccc2O)cc1 | 92.9% | 95.4% | 101 | 97.9% | 102% | -27.5% (active) | 80.5% | 101% | 105% | 106% | 70.9% | 97.9% | 78.5% | 87.5% | 83.5% | 116% | 84.3% | 78.9% | 107%
O=C(CC(=O)c1cccc(Cl)c1)c1cccc(Cl)c1 | 28.4% | 41.5% | 47.9 | 22.1% | 21.6% | 38.5% | 57.7% | 43% | 46.9% | 42.6% | 20.8% | 64.5% | 45.2% | 61.9% | 51.4% | 26.8% | 41.4% | 52.7% | 37.3%
CCCCSc1ncnc2c1ncn2C1CCCCO1 (stereo not drawn) | 106% | 107% | 114 | 105% | 111% | 106% | 105% | 97.9% | 108% | 121% | 97% | 115% | 110% | 120% | 106% | 111% | 104% | 108% | 103%
CC(C)(C)c1ccc(OC(=O)Nc2ccccc2)cc1 | 103% | 106% | 94.4 | 111% | 111% | 100% | 99.3% | 83.8% | 119% | 107% | 88% | 96.6% | 109% | 118% | 96% | 103% | 90.5% | 99.5% | 96.5%
C/C(=N\Nc1ccc([N+](=O)[O-])cn1)c1ccc(N)cc1 | 109% | 109% | 120 | 109% | 110% | 85.8% | 96.1% | 99.7% | 104% | 116% | 13.8% | 133% | 88.9% | 132% | 94.4% | 128% | 93.7% | 105% | 106%
O=C(CCl)Nc1ccc2c(c1)C(=O)c1ccccc1C2=O | -21.2% (active) | -22.6% (active) | 83.5 | 19.9% | 3.8% (active) | -68.2% (active) | 75.7% | -72.3% (active) | -50.7% (active) | 3.17% (active) | -8.49% (active) | -62.5% (active) | -5.91% (active) | 39.8% | -20.3% (active) | 69.9% | -10.5% (active) | 36.2% | -31.6% (active)
COc1cc(/C=C/c2cc(/C=C/c3ccc(O)c(OC)c3)n(C(=O)Nc3ccc(F)c(Cl)c3)n2)ccc1O | -12.9% (active) | -4.32% (active) | 12.6 | -7.78% (active) | 4.43% (active) | 10.9% | 5.9% (active) | -32.9% (active) | -59.4% (active) | -11.8% (active) | -3.9% (active) | -16.8% (active) | 12.2% | -57.6% (active) | 6.57% (active) | -55.3% (active) | -16.6% (active) | -15.9% (active) | -21.9% (active)
CCN1C(=O)N(CC)C2C1N=C(SC)N2/N=C/C=C/c1ccccc1OC (stereo not drawn) | 21.9% | 34.8% | 31.7 | 25.2% | 6.18% (active) | -32.8% (active) | 17.7% | 14.5% | -48.9% (active) | 5.61% (active) | 6.68% (active) | 31.9% | 21.2% | 11% | 23.5% | 10.6% | -4.87% (active) | 55.3% | 4.55% (active)
